Assay [1] can be described thus: Confirmation and Secondary Assay for Modulators of Hemoglobin Beta Chain Splicing at IVS2 705 locus (AID 930).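 Note: HeLa cells stably expressing the EGFP-705 splicing reporter; series mostly up to about 46 µM.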 The procedure, abridged: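 Assay measures total GFP intensity per well in HeLa EGFP-705 cells after 2 days with compound; mis-splicing normally truncates EGFP, so fluorescence indicates corrected splicing.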
Assay [2] has as its target Muscarinic acetylcholine receptor M1 (Rattus norvegicus) (UniProt P08482). The experiment in a line: qHTS Assay for Antagonists of Acetylcholine Muscarinic M1 Receptor: Kinetic Measurement of Intracellular Calcium Response (AID 943).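 Note: Fluo-4 calcium signal as peak divided by basal fluorescence over 4 min; series mostly up to about 35 µM; nearly all actives have a fitted effect of over 75% in size.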 Put shortly:
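Antagonism measured as reduction of carbachol-evoked (EC80, 100 nM final) calcium flux in rat M1-CHO cells after 10 min compound exposure. Fluo-4 signal read kinetically; ratio of maximal to basal fluorescence.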
Background: In qHTS, concentration-response curves come from the screen itself.

For assay [3] the target is unchanged. The experiment in a line: qHTS Assay for Antagonists of Acetylcholine Muscarinic M1 Receptor: Measurement of IP-One Response (AID 944). Note: nearly all actives have a fitted effect of over 75% in size. Put shortly:
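IP1 accumulation measured via TR-FRET between d2-IP1 and Eu-cryptate anti-IP1 antibody after carbachol (200 nM, EC80) stimulation for 30 min; rat M1-transfected CHO cells received compound 10 min before agonist.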

The target of assay [4] is Pyruvate kinase (Leishmania mexicana) (UniProt Q27686). The experiment in a line: qHTS Validation Assay for Inhibitors of Leishmania Mexicana Pyruvate Kinase (AID 945). The procedure, abridged: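 Pyruvate kinase activity of E451W LmPYK (0.2 nM) was followed as ATP output after 1 h at room temperature with 0.5 mM PEP and 0.1 mM ADP, detected by PKLight luminescence.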
Pyruvate kinase (Leishmania mexicana), sequence (Q27686 2-499 E452W): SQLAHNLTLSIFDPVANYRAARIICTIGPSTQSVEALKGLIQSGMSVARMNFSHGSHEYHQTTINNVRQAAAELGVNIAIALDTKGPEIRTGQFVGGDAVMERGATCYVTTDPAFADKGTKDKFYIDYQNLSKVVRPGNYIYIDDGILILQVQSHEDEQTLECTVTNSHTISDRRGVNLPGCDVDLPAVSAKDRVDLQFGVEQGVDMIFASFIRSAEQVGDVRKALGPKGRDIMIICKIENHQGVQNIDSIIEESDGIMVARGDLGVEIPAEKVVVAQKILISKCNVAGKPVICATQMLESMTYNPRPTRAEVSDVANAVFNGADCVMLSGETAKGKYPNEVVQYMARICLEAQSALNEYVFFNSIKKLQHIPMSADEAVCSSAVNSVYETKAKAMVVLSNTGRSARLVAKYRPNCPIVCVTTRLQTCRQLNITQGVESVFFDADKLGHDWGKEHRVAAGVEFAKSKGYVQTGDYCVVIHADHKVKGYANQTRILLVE
The nature of assay [5]: qHTS Assay for Identification of Small Molecule Agonists for Thrombopoietin (TPO) Signaling Pathway (AID 917). Put shortly:
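Ba/F3 (mouse) + hTPO receptor + GpIIb-promoter luciferase; IL-3 withdrawn overnight; compound + 26 pM TPO (EC50), 24 hrs, 37 C, 5% CO2; Steadylite luminescence, 10 min RT.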

The nature of assay [6]: Confirmation and Secondary Assay for Modulators of Hemoglobin Beta Chain Splicing at IVS2 654 locus (AID 910).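 Note: HeLa cells stably carrying EGFP split by mutant beta-globin IVS2-654 intron.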 The procedure, abridged:
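HeLa cells stably expressing EGFP interrupted by β-globin IVS2-654 intron, seeded overnight in Opti-MEM/2% FCS, then treated 2 days at 37 °C. Restored splicing read as total peak GFP intensity per well by laser scanning cytometry (488 nm excitation, 500–520 nm emission); 500 nM antisense PNA as control.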

Assay [7] has as its target Cytochrome P450 3A4 (Homo sapiens) (UniProt P08684). The experiment in a line: qHTS Assay for Activators of Cytochrome P450 3A4 (AID 885). Note: nearly all actives have a fitted effect of over 65% in size. The procedure, abridged: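 Activators are scored by enhanced luminescence from CYP3A4 conversion of luciferin-PPXE (25uM, equal to KM) to luciferin, after 60 min at RT with an NADPH-regenerating system.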
For assay [8], the target named is Cytochrome P450 2D6 (Homo sapiens) (UniProt P10635). The experiment in a line: qHTS Assay for Inhibitors and Substrates of Cytochrome P450 2D6 (AID 891). Note: nearly all actives have a fitted effect of over 60% in size. Note: potency is the fitted concentration of half-maximal effect. The procedure, abridged:
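Luminescent read-out of luciferin formed by 5 nM human CYP2D6 demethylating 30 uM Luciferin-ME EGE (Km level) over 60 min at room temperature after NADPH regeneration addition. Data normalized to full inhibition by 1.43 uM quinidine.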

Assay [9] in a line: qHTS Assay for Identification of Small Molecule Antagonists for NFkB Signaling Pathway (AID 895; active = well fitted inhibition curve with a large enough effect in the signal ratio, with a control signal flat, not every such curve was filed as active; the % refers to the signal ratio). The procedure, abridged:
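ME-180 NFkB-bla cells (beta-lactamase under NFkB response element), plated overnight, treated with compound then 10 pM TNF alpha (about EC50) for 5 hrs at 37 C. LiveBLAzer FRET read at 460/530 nm emission, 405 nm excitation.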

A short description of assay [10]: qHTS Assay for Identification of Small Molecule Antagonists for Thrombopoietin (TPO) Signaling Pathway (AID 918). Note: potency is the fitted concentration of half-maximal effect; nearly all actives have a fitted effect of over 60% in size. The conditions noted are these: TPO-dependent cell signaling reporter, antagonist mode. Put shortly:
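Inhibition read as reduced luciferase luminescence after 24 h at 37 C in IL-3-deprived Ba/F3 cells carrying human TPO receptor and GPIIb-promoter reporter, stimulated with 26 pM TPO (final, its EC50) alongside compound.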

Values joined by “and” are separate entries in the source; they are usually repeats but may differ in a detail not shown here. Identical values can stand only once. Records with an inconclusive call do not appear. Entries that show only a call come without a potency. A structure can be active in one record and inactive in another. Active and inactive are the calls of the source. Unless noted, calls come from the whole dose curve; as a rule, active = well fitted curve in the direction sought with a large enough effect; inconclusive = small, poorly fitted or top-dose-only effect, or another doubt; inactive = no such curve, though single readings can be large; an effect the other way counts as inactive or inconclusive.

Cytochrome P450 2D6 (Homo sapiens), sequence (P10635 whole entry, looked up): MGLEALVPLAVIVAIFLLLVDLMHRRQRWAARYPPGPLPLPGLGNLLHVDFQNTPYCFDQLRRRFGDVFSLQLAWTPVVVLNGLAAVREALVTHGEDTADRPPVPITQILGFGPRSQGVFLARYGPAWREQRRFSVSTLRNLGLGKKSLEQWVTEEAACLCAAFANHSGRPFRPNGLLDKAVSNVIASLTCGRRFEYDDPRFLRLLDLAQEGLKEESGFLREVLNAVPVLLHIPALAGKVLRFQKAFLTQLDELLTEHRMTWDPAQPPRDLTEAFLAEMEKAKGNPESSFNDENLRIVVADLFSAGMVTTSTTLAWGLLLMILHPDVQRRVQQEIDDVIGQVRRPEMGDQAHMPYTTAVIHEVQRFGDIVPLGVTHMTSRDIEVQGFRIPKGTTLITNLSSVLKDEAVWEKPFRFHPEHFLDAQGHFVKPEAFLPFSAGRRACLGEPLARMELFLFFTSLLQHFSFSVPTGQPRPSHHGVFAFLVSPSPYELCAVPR
Muscarinic acetylcholine receptor M1 (Rattus norvegicus), sequence (P08482 whole entry, looked up): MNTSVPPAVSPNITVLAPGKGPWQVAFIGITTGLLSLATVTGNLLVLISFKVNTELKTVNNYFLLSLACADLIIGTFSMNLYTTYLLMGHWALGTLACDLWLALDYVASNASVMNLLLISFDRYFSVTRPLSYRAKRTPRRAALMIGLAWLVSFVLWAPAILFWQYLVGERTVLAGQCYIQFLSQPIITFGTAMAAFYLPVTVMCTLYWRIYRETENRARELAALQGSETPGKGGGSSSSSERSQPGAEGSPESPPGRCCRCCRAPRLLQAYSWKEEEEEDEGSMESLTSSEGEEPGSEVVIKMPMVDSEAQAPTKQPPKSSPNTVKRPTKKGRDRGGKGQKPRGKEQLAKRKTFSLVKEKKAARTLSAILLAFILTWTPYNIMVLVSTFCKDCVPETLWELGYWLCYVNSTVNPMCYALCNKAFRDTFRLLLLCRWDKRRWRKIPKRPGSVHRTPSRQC
Cytochrome P450 3A4 (Homo sapiens), sequence (P08684 whole entry, looked up): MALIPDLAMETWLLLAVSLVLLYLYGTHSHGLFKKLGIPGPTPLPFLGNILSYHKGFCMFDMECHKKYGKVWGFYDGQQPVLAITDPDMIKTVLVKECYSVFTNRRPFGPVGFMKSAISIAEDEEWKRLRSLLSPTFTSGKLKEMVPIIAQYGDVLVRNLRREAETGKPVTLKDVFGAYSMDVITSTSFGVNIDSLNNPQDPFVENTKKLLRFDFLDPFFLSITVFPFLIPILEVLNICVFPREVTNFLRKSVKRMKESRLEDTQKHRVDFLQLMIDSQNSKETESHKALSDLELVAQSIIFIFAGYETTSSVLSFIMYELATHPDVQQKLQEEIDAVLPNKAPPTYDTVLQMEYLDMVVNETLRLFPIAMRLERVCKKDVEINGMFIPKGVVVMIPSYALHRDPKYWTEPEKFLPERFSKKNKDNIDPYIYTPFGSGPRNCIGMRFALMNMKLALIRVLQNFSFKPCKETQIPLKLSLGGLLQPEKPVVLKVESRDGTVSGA

For the compound `NCCc1cnc[nH]1`, the result in assay [1] was inactive. Besides, the Potency result in assay [2], in [3] and in assay [4] was “inactive” each time.
Regarding `Cc1cnc(C(=O)NCCc2ccc(S(=O)(=O)NC(=O)NC3CCCCC3)cc2)cn1`, the Potency result in assay [5] and in assay [4] was “inactive” each time.
Regarding `CCCNCC(O)COc1ccccc1C(=O)CCc1ccccc1` (stereo not drawn), the call in assay [1] was inactive.
On to `NC(=O)NO`, for which the Potency entry in [6] and in assay [4] was “inactive” in each case. For the same compound, the outcome in assay [1] was inactive.
For the compound `O=c1c(O)c(-c2ccc(O)c(O)c2)oc2cc(O)cc(O)c12`, the Potency result in assay [7], in assay [8] and in assay [4] was “inactive” throughout. Besides, the compound was called inactive in assay [1].
Take `OCCN(CCO)c1nc(N2CCCCC2)c2nc(N(CCO)CCO)nc(N3CCCCC3)c2n1`: in assay [8], the Potency was 12.6 µM (active) and 10 µM (active); the result was inactive. Also, the compound was called inactive in assay [1]. The Potency entry in assay [4] was “inactive”.
As to `Cn1cnc2c1c(=O)[nH]c(=O)n2C`, the Potency result in assay [9], in assay [3] and in assay [4] was “inactive” in each case. The compound was called inactive in assay [1].
`CCOC(=O)C(C)(C)Oc1ccc(Cl)cc1`: the Potency result in assay [9], in [5], in assay [3] and in assay [4] was “inactive” in each case.
On to `NC(CO)C(=O)NNCc1ccc(O)c(O)c1O` (stereo not drawn), for which the Potency entry in assay [6] was “inactive”. For the same compound, the compound was classed as inactive in assay [1].
For the compound `COc1ccc(C2CNC(=O)C2)cc1OC1CCCC1` (stereo not drawn), the Potency entry in [7], in [9], in assay [2], in assay [3] and in assay [4] was “inactive” throughout.
With `CC(C(=O)O)c1cccc(C(=O)c2ccccc2)c1` (stereo not drawn), in assay [1], the compound was classed as inactive.
Take `Fc1ccc([C@@H]2CCNC[C@H]2COc2ccc3c(c2)OCO3)cc1`: the Potency result in assay [7] and in [4] was “inactive” throughout. In [10], the Potency is 12.6 µM (active).
Turning to `CN(C)C(=N)N=C(N)N`, in assay [1], the result was inactive.

Source of the values: PubChem BioAssay (NCATS).
